An excerpt weighted towards active compounds, which were near 13% of everything screened.
Shiga inhibitor – A qHTS for Small Molecule Inhibitors of Shiga Toxin | Vero cells, Shiga toxin protein synthesis inhibition reporter | inhibition, % at 38.7 µM | AID 2315, 2010 | actives 9.2% (n = 290,000); in the data active = inhibition mostly above about 28%, no sharp cut-off; inactive = mostly below about 43%
CHX counter – Cycloheximide Counterscreen for Small Molecule Inhibitors of Shiga Toxin | AID 2314, 2010 | max response, % | actives 12% (n = 300,000) | cell reporter, cycloheximide protein synthesis inhibition counterscreen; in the data active = max response mostly above about 13%, no sharp cut-off; inactive = mostly below about 14%; note: read at 38.3 µM for the half of the compounds with a filed dose
Marburg entry inh – qHTS for inhibitors of binding or entry into cells for Marburg Virus. Marburg virus pseudotyped entry inhibition, cell reporter. Potency, µM (top dose mostly 37.8 µM), hits mostly inhibitors. actives 1.8% (n = 300,000); calls by dose curve; tested in HEK293 cells
HCV inh – qHTS Assay for Inhibitors of Hepatitis C Virus (HCV); Potency, µM (series often up to 41.8 µM), actives largely listed as inhibitors; Huh7.5.1 HCVcc-Cre infection, luciferase reporter, 44 h; actives 3.4% (n = 340,000); active = well fitted inhibition curve with a large enough effect; inconclusive = small, poorly fitted or top-dose-only effect, or another doubt; inactive = no such curve, though single readings can be large or run the other way
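Seed cells (1,000/well) for 4 h; treat with compound and infect with HCVcc-Cre, moi about 0.5. Incubate 44 h, then detect luciferase activity.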
LASV entry inh – qHTS for Inhibitors of binding or entry into cells for Lassa Virus; Lassa virus pseudotype entry inhibition, cell reporter; Potency, µM (highest dose often 37.9 µM), usual class: inhibitors; AID 540256, 2011; actives 1.2% (n = 300,000); calls by dose curve; tested in HEK293 cells; note: nearly all actives have a fitted effect of over 50% in size
FMDV antiviral – High Throughput Screening for Foot and Mouth Disease Virus Antivirals | FMDV antiviral cell-based qHTS | Potency, µM (doses to about 57.9 µM), hits mostly inhibitors | actives 1.2% (n = 410,000) | AID 1159524, 2015; calls by dose curve; tested in HEK293T cells; note: read-out not given here; nearly all actives have a fitted effect of over 45% in size
Hits are given with their value; i = inactive; ? = inconclusive; nt = no result given; [ ] = another dose, or the depositor's remark.

SMILES	Shiga inhibitor	CHX counter	Marburg entry inh	HCV inh	LASV entry inh	FMDV antiviral
CC(C)c1ccc2[nH]c(O)c(N=NC(=O)c3cccc(S(=O)(=O)N4CCCCC4)c3)c2c1	i	i	10µM	11µM	?	?
C/C(=N/NC(=O)c1cc2ccccc2cc1O)c1ccco1	i	i	nt	i	nt	i
CC(C)CCNC(=O)C(=O)Nc1ccccc1	162	45	i	i	i	i
O=S(Cc1cc(Oc2ccccc2)nc(-c2ccccc2)n1)c1ccccc1 (stereo unspecified)	i	i	?	?	?	i
Cc1ccc(S(=O)(=O)N2CCC(C(=O)NCCCN3CCCC3=O)CC2)cc1	nt	nt	i	i	i	i
CCOc1ccc(C(=O)N2CCCC(c3nc(-c4cccs4)no3)C2)cc1 (stereo unspecified)	33	28	i	?	?	i
Nc1ccccc1C#Cc1cnccn1	nt	nt	nt	?	nt	i
CCC1CCC2(CC1)NC(=O)N(CC(=O)NCc1ccc(Cl)cc1)C2=O (stereo unspecified)	nt	nt	nt	i	nt	i
CCC(NC(=S)NCc1ccccc1)C(=O)O (stereo unspecified)	i	i	i	i	i	i
CCC(C)(C)NC(=O)/C=C/c1cccs1	i	11	i	i	i	i
O=[N+]([O-])c1ccc2nc(-c3ccccc3)oc2c1	71	26	nt	i	nt	i
CC(=O)c1cn(CC(=O)Nc2ccc(C)cc2)c2ccccc12	i	i	i	?	i	i
CN(Cc1ccon1)C(=O)CCc1nnc(CCCCc2ccccc2)o1	i	i	i	i	i	i
CCOc1ccc(NC(=S)N(CCc2c(C)[nH]c3ccccc23)Cc2ccco2)cc1	i	i	i	?	i	i
CCC(=O)Nc1ccc(C2C(=O)c3ccccc3C2=O)cc1	i	25	10µM	2.8µM	?	20µM
Cc1ccc2ncnc(NCCC(=O)O)c2c1	i	i	i	i	i	i
O=C1OC(c2ccccc2)=C/C1=C\N1CCOCC1	i	i	i	i	?	i
COc1ccc(Cn2cccc(NC(=O)Nc3cccc(OC)c3)c2=O)cc1	i	i	nt	14.1µM	nt	?
Cc1nn(-c2ccccc2)c(N)c1N=Nc1cccc(S(=O)(=O)N2CCOCC2)c1	i	i	?	22µM	?	i
Cc1ccc(SCCC(=O)Nc2ccccc2Br)cc1	56	16	nt	i	nt	i
CCc1nnc(NC(=O)CSc2ncc(-c3ccccc3)n2C)s1	102	54	?	i	i	i
C(=N\Nc1ccc2ccccc2n1)/c1ccc2c(c1)OCCO2	i	i	nt	i	nt	?
Nc1nonc1-c1nc2ccccc2n1CC(=O)Nc1cccc(C(F)(F)F)c1	nt	nt	?	nt	i	?
COc1ccc(C(=O)Nc2cccc(C)n2)cc1S(=O)(=O)N1CCCc2ccccc21	nt	nt	?	2.5µM	?	i
Cc1cccc(NC(=O)Nc2cnccn2)c1	i	i	nt	i	nt	i
SMILES	Shiga inhibitor	CHX counter	Marburg entry inh	HCV inh	LASV entry inh	FMDV antiviral
C=CCOC(=O)COc1ccc2c(C)c(CC)c(=O)oc2c1	i	i	i	i	i	i
O=C(Nc1ccc(F)cc1F)C1CCN(C(=O)c2ccc(Br)cc2)CC1	i	i	nt	i	nt	i
COc1ccc(CC(=O)N/N=C/c2ccc(-c3cccc(C(=O)O)c3)o2)cc1OC	194.8	71.1	nt	i	nt	i
Cc1cccc(NC(=O)CSc2nc3ccccc3c(=O)n2C)c1	i	i	7.1µM	10µM	?	?
NS(=O)(=O)c1cccc(NC(=O)CSc2ccccn2)c1	i	28	i	i	i	i
COC(=O)Nc1ccc(SCC(=O)c2ccc(Cl)cc2)cc1	i	i	i	i	?	i
O=C1C2CCCCN2C(=O)N1CCCCN1CCN(c2ccc([N+](=O)[O-])cc2)CC1 (stereo unspecified)	i	i	?	?	i	20µM
COCC(=O)NC1CCN(S(=O)(=O)c2cccc(C(C)=O)c2)CC1	i	i	i	i	i	i
CC1CC=CC2C1C(=O)N(Cc1ccccc1)C2c1ccc(F)c(Br)c1 (stereo unspecified)	31.7	i	nt	nt	nt	nt
COc1cnc(SC)nc1Nc1ccc(C#N)cc1	i	i	nt	22µM	nt	i
CCOC(=O)C1CCN(C(=O)c2cc3cc4cc(OC)ccc4nc3o2)CC1	i	32	?	i	i	i
CCN(CC)CCCN1C(=O)C(O)=C(C(=O)c2ccc(C)o2)C1c1cccs1 (stereo unspecified)	i	i	i	i	nt	nt
Cc1ccc(C2NC(=S)NC3=C2C(=O)CC(C)(C)C3)cc1 (stereo unspecified)	i	i	i	i	i	i
CCCCc1ccc(-c2nc(N)n[nH]2)cc1	78	44	i	i	i	i
Cc1c(C(=O)NCc2ccc3c(c2)OCO3)sc2nc(-c3ccccc3)cn12	i	i	nt	i	nt	i
CSc1ccc(NC(=O)CC(C)=O)cc1	i	i	i	i	i	i
COc1cc(C(=O)Nc2cccc(-c3nnc(-c4ccco4)o3)c2)ccc1OC(C)=O	66	31	?	?	?	?
COC(=O)Cc1[nH]nc2c1C(c1c[nH]c3ccccc13)C(C#N)=C(N)O2 (stereo unspecified)	i	i	i	i	i	i
O=C(Nc1cccs1)Nc1ccccc1Cl	77.8	75.3	i	i	i	i
O=C(Nc1nnc(S(=O)(=O)N2CCc3ccccc32)s1)c1ccccc1	nt	nt	nt	nt	i	i
CC(=O)Nc1c2sscc-2n(C)c1=O	36	47	nt	nt	nt	nt
O=[N+]([O-])c1ccc(Oc2cccnc2)c([N+](=O)[O-])c1	nt	nt	7.9µM	?	?	32µM
O=C(c1cc2cc(F)ccc2[nH]1)N1CCc2ccccc2C1	65	20	nt	i	nt	i
COc1ccc(C(=O)Nc2ccc(N3CCCCC3)cc2)cc1Br	66	37	i	?	?	i
COc1ccc(C(C)=O)cc1COC(=O)c1cnc(Cl)c(Cl)c1	i	i	i	11µM	nt	?
SMILES	Shiga inhibitor	CHX counter	Marburg entry inh	HCV inh	LASV entry inh	FMDV antiviral
O=C1c2ccccc2C(=O)c2c1cccc2N1CCCC1	56.0	43.3	?	?	i	i
COC(=O)C(C(=O)OC)C1OC23CN(S(=O)(=O)c4ccc(C)cc4)C=CC2(C)C3c2ccccc21 (stereo unspecified)	nt	nt	i	nt	nt	nt
Cc1ccc2c(c1)-c1cc(C)nn1C(c1ccc3c(c1)OCO3)N2 (stereo unspecified)	i	16	i	14µM	i	i
O=C1Nc2cc(C(=O)NCCCN3CCCC3)ccc2S/C1=C\c1ccccc1	i	i	nt	11.2µM	nt	i
O=C(COc1ccc(Cl)c(Cl)c1)NN1C(=O)C2C(C1=O)C1C=CC2C12CC2 (stereo unspecified)	i	i	nt	i	nt	i
CCC1CCCCN1CCCNC(=O)c1ccc2c(c1)NC(=O)CS2 (stereo unspecified)	i	i	nt	i	nt	i
Oc1ccc(CCNc2ncnc3ccc(Cl)cc23)cc1	i	i	nt	3.2µM	nt	10µM
